The record followed here is PubChem BioAssay (NCATS).

Results filed as inconclusive are left out. Where a call stands in place of a potency, no number is given. The source made the active and inactive calls. Calls follow the shape of the dose curve; as a rule, active = well fitted curve in the direction sought with a large enough effect in the repeat runs; inconclusive = weak or mixed curves; inactive = no such curve, though single readings can be large; an effect the other way counts as inactive or inconclusive.
Also: nearly all actives have a fitted effect of over 55% in size.
Potency is read from the fitted curve at half-maximal effect.

Chain of Cytochrome P450 2C9 (Homo sapiens) (P11712 whole entry, looked up): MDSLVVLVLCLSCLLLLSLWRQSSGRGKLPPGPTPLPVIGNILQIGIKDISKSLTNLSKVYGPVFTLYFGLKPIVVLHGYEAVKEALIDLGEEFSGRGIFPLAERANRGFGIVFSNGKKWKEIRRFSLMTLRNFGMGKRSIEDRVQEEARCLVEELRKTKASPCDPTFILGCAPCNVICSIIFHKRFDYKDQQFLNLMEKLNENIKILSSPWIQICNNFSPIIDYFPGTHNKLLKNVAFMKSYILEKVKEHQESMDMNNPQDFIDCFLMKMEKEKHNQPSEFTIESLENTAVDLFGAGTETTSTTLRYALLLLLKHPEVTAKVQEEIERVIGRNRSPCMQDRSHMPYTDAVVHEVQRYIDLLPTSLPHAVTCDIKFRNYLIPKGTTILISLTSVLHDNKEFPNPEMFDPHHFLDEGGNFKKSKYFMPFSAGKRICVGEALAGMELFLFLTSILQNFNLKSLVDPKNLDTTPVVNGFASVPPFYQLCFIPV
Chain of Cytochrome P450 2D6 (Homo sapiens) (P10635 whole entry, looked up): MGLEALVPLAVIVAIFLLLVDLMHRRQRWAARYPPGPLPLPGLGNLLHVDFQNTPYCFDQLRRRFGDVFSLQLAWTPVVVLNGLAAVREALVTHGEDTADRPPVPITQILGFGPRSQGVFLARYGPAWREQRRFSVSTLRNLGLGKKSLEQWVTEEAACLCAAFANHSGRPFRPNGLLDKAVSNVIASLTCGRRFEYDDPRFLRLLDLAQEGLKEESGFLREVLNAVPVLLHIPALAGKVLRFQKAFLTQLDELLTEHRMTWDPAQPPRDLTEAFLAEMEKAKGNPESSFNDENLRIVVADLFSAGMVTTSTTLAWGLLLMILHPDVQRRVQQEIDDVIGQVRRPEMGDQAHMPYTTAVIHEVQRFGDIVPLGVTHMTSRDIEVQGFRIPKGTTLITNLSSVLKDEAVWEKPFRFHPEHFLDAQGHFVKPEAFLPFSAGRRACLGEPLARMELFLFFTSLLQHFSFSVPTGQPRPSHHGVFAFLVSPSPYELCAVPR

In the first test the target is Cytochrome P450 2D6 (Homo sapiens) (UniProt P10635). Description: Cytochrome P450 family 2 subfamily D member 6 (CYP2D6) small molecule antagonists: luciferase biochemical (cell-free) qHTS assay (AID 1645840). The note with it: P450-Glo CYP2D6 enzyme, luciferin luminescence, 1 h; series mostly up to 57.4 µM. Put shortly:
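P450-Glo luminescent screen: recombinant CYP2D6 enzyme–proluciferin substrate mix preincubated with compound 10 min at room temperature, then NADPH regeneration added for 1 h at room temperature. Detection reagent added for 20 min; luciferin light read as relative luminescence units.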
(qHTS replaces the single test concentration by a dilution series.)
Consider `C#C[C@]1(O)CC[C@@H]2[C@@H]3CCC4=CCCC[C@@H]4[C@H]3C(=C)C[C@@]21CC`, for which the Potency result is “inactive”. As for `COc1ccc(C=CC(=O)O)cc1`, the Potency result is “inactive”. As for `C=CC1=C(C(=O)O)N2C(=O)[C@@H](NC(=O)/C(=N\OCC(=O)O)c3csc(N)n3)[C@H]2SC1`, the Potency result is “inactive”.

`Cc1cc(OCCCSc2nc(-c3ccc(C(C)(C)C)cc3)nc3cc(=O)[nH]n23)ccc1Cl`: the Potency result was “inactive”.

Regarding `O=C(Nc1cccc(Cl)c1)c1c(NC(=O)C(F)(F)F)sc2c1CCCC2`, the Potency is 4.46 µM (active). Still for that read-out and setting: the entry for `C=C(C)[C@H]1CC=C(C)CC1` is “inactive”.

Take `CN[C@@H]1[C@@H](O)[C@@H](O[C@@H]2[C@@H](O)[C@H](O[C@H]3O[C@H]([C@@H](C)NC)CC[C@H]3N)[C@@H](N)C[C@H]2N)OC[C@]1(C)O`: the Potency entry is “inactive”. For `C[C@@H]1C[C@H]2[C@@H]3C[C@H](F)C4=CC(=O)C=C[C@]4(C)[C@@]3(F)[C@@H](O)C[C@]2(C)[C@@]1(O)C(=O)COC(=O)C(C)(C)C`, the Potency entry is “inactive”. Same read-out and setting: the figure for `COc1ccc(CCNC(=O)Cn2nc(C)c3c(C)n(-c4ccc(C)cc4)nc3c2=O)c(OC)c1` is 8.49 µM (active); for `Cc1cc(Cl)ccc1NC(=O)Cn1nc(C)c2c(C)n(-c3ccccc3)nc2c1=O` it is “inactive”.

With `Cc1ccnc(NC(c2cc(C)ccc2O)c2ccc3cccnc3c2O)c1` (stereo unspecified), the Potency result was “inactive”. Still for that read-out and setting: the entry for `Cc1ccc2c(c1)-c1c(c(C(=O)N3CCN(c4cc(C)ccc4C)CC3)nn1C)CS2` is “inactive”; for `CC(C)[C@H](N)C(=O)O` it is “inactive”; for `Cc1ccc(/C=C2\C(=O)C3(C)CCC2C3(C)C)cc1` (stereo unspecified) it is “inactive”. The same measure, in the same setting: the entry for `COc1ccc(OC)c(/C=C(\C#N)c2nc3ccccc3c(=O)[nH]2)c1` is “inactive”; for `Cc1ccc(CNC(=O)C2CCN(S(=O)(=O)c3c(C)noc3/C=C/c3ccccc3F)CC2)o1` it is “inactive”. On the same count and under the same terms, the entry for `OCC=Cc1ccccc1` is “inactive”; for `NC(=O)C[C@H](N)C(=O)O` it is “inactive”; for `CCOC(=O)N1CCc2c(sc3c2c(=O)n(CCc2ccccc2)c(=O)n3CC(=O)Nc2cccc(C)c2)C1` it is 1.07 µM (active). On to `Oc1c(C(c2ccccc2)N2CCN(c3cccc(Cl)c3)CC2)sc2nc(-c3ccco3)nn12` (stereo unspecified), for which the Potency is 13.5 µM (active). Take `CCCCCCCCC=CCCCCCCCC(=O)NCCOC(=O)CC(C(=O)O)S(=O)(=O)O` (stereo unspecified): the Potency was 13.5 µM (active).

With `Cc1ccc(C)c(Nc2nc3nonc3nc2Nc2cccc(C)c2C)c1`, the Potency is 10.7 µM (active). Same read-out and setting: the figure for `CC1(C)C(/C=C/C=C/C=C/C=C2/N(CCCCS(=O)(=O)O)c3ccc4ccccc4c3C2(C)C)=[N+](CCCCS(=O)(=O)[O-])c2ccc3ccccc3c21` is 26.8 µM (active); for `COc1ccccc1C(=O)Oc1ccc(C(c2c(C)[nH][nH]c2=O)c2c(C)[nH][nH]c2=O)cc1` it is “inactive”; for `Nc1nc(Nc2ccc3c(c2)CC[C@@H](N2CCCC2)CC3)nn1-c1cc2c(nn1)-c1ccccc1CCC2` it is 5.35 µM (active). With `Oc1cccc(C(Nc2ccccn2)c2ccc3cccnc3c2O)c1Cl` (stereo unspecified), the Potency is 13.5 µM (active). As to `COc1ccc(-c2n[nH]c3c2cnc2cc(OC)c(OC)cc23)cc1`, the Potency entry is “inactive”. With `CC(C)(C)c1ccc(-c2nc(SCCCOc3ccccc3)n3[nH]c(=O)cc3n2)cc1`, the Potency result is “inactive”. `CN[C@@H](C)C(=O)N[C@H](C(=O)N1CCC[C@H]1c1nc(C(=O)c2ccc(F)cc2)cs1)C1CCCCC1`: the Potency entry is “inactive”. Same read-out and setting: the entry for `CC(NC(=O)C(=O)Nc1c2c(nn1-c1ccccc1)CSC2)c1ccccc1` (stereo unspecified) is “inactive”.

`CCOC(=O)c1c(NC(=O)c2ccc(S(=O)(=O)N(C)C3CCCCC3)cc2)sc2c1CCN(C(C)C)C2`: the Potency is 9.52 µM (active). Same read-out and setting: the figure for `Cc1cc(-n2c(SCc3ccccc3F)nc3[nH]ncc3c2=O)ccc1Cl` is 19 µM (active); for `CC[C@H]1OC(=O)[C@H](C)[C@@H](O[C@H]2C[C@@](C)(OC)[C@@H](O)[C@H](C)O2)[C@H](C)[C@@H](O[C@@H]2O[C@H](C)C[C@H](N(C)C)[C@H]2O)[C@](C)(OC)C[C@@H](C)C(=O)[C@H](C)[C@@H](O)[C@]1(C)O` it is “inactive”. In the case of `O=C(CSc1nc(-c2ccc(F)cc2)nc2c1Cc1ccccc1O2)Nc1cccc(C(=O)O)c1`, the Potency result is “inactive”. The same measure, in the same setting: the entry for `CCOC(=O)c1ccc(NC(=O)CCn2c(=O)c3cccn3c3cccnc32)cc1` is “inactive”; for `CN(CCCCCCCCCCN(C)C(=O)Oc1cccc([N+](C)(C)C)c1)C(=O)Oc1cccc([N+](C)(C)C)c1` it is “inactive”. Take `CCC(/C=C/[C@@H](C)[C@H]1CCC2C3CC=C4C[C@@H](O)CC[C@]4(C)C3CC[C@@]21C)C(C)C` (stereo partly specified): the Potency entry is “inactive”.

Turning to `Cc1cccc(OCCCSc2nc(-c3ccc(C(C)(C)C)cc3)nc3cc(=O)[nH]n23)c1C`, the Potency result is “inactive”.

Consider `N[C@@H]1CCCCN(c2c(F)cc3c(=O)c(C(=O)O)cn(C4CC4)c3c2Cl)C1`, for which the Potency result is “inactive”. The same measure, in the same setting: the figure for `Cc1ccc(Cn2c(Cc3ccccc3)nc3ccccc32)cc1` is 10.7 µM (active).

The target of another test is Cytochrome P450 2C9 (Homo sapiens) (UniProt P11712). Description: Cytochrome P450 family 2 subfamily C member 9 (CYP2C9) small molecule antagonists: luciferase biochemical (cell-free) qHTS assay (AID 1645842). The note with it: P450-Glo CYP2C9 enzyme assay, luciferin luminescence; series mostly up to 57.4 µM. The procedure, abridged:
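Luminescence, after 20 min with luciferin detection reagent, reflected CYP2C9 turnover during a 1 h NADPH-driven reaction at 37C. Enzyme-substrate mix contained 0.4% bovine serum albumin and was preincubated with compound 10 min at room temperature.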
As for `C#C[C@]1(O)CC[C@@H]2[C@@H]3CCC4=CCCC[C@@H]4[C@H]3C(=C)C[C@@]21CC`, the Potency is 3.38 µM (active). For the compound `COc1ccc(C=CC(=O)O)cc1`, the Potency entry is “inactive”.

`C=CC1=C(C(=O)O)N2C(=O)[C@@H](NC(=O)/C(=N\OCC(=O)O)c3csc(N)n3)[C@H]2SC1`: the Potency result was “inactive”.

Regarding `Cc1cc(OCCCSc2nc(-c3ccc(C(C)(C)C)cc3)nc3cc(=O)[nH]n23)ccc1Cl`, the Potency was 15.1 µM (active). Consider `O=C(Nc1cccc(Cl)c1)c1c(NC(=O)C(F)(F)F)sc2c1CCCC2`, for which the Potency was 0.354 µM (active). Turning to `C=C(C)[C@H]1CC=C(C)CC1`, the Potency entry was “inactive”. Still for that read-out and setting: the figure for `C[C@@H]1C[C@H]2[C@@H]3C[C@H](F)C4=CC(=O)C=C[C@]4(C)[C@@]3(F)[C@@H](O)C[C@]2(C)[C@@]1(O)C(=O)COC(=O)C(C)(C)C` is 9.52 µM (active); for `COc1ccc(CCNC(=O)Cn2nc(C)c3c(C)n(-c4ccc(C)cc4)nc3c2=O)c(OC)c1` it is 8.49 µM (active); for `Cc1ccnc(NC(c2cc(C)ccc2O)c2ccc3cccnc3c2O)c1` (stereo unspecified) it is 23.9 µM (active). Same read-out and setting: the figure for `Cc1ccc2c(c1)-c1c(c(C(=O)N3CCN(c4cc(C)ccc4C)CC3)nn1C)CS2` is 2.39 µM (active). Regarding `CC(C)[C@H](N)C(=O)O`, the Potency entry is “inactive”. In the case of `Cc1ccc(/C=C2\C(=O)C3(C)CCC2C3(C)C)cc1` (stereo unspecified), the Potency is 8.49 µM (active). The same measure, in the same setting: the figure for `COc1ccc(OC)c(/C=C(\C#N)c2nc3ccccc3c(=O)[nH]2)c1` is 1.51 µM (active). Consider `Cc1ccc(CNC(=O)C2CCN(S(=O)(=O)c3c(C)noc3/C=C/c3ccccc3F)CC2)o1`, for which the Potency result is “inactive”. Take `OCC=Cc1ccccc1`: the Potency was 19 µM (active). The same measure, in the same setting: the entry for `NC(=O)C[C@H](N)C(=O)O` is “inactive”; for `CCOC(=O)N1CCc2c(sc3c2c(=O)n(CCc2ccccc2)c(=O)n3CC(=O)Nc2cccc(C)c2)C1` it is 1.69 µM (active). Regarding `Oc1c(C(c2ccccc2)N2CCN(c3cccc(Cl)c3)CC2)sc2nc(-c3ccco3)nn12` (stereo unspecified), the Potency was 5.35 µM (active). Take `CCCCCCCCC=CCCCCCCCC(=O)NCCOC(=O)CC(C(=O)O)S(=O)(=O)O` (stereo unspecified): the Potency is 8.49 µM (active). Regarding `Cc1ccc(C)c(Nc2nc3nonc3nc2Nc2cccc(C)c2C)c1`, the Potency entry was “inactive”. For the compound `CC1(C)C(/C=C/C=C/C=C/C=C2/N(CCCCS(=O)(=O)O)c3ccc4ccccc4c3C2(C)C)=[N+](CCCCS(=O)(=O)[O-])c2ccc3ccccc3c21`, the Potency is 13.5 µM (active). Same read-out and setting: the figure for `COc1ccccc1C(=O)Oc1ccc(C(c2c(C)[nH][nH]c2=O)c2c(C)[nH][nH]c2=O)cc1` is 10.7 µM (active).

On to `Oc1cccc(C(Nc2ccccn2)c2ccc3cccnc3c2O)c1Cl` (stereo unspecified), for which the Potency was 10.7 µM (active). `COc1ccc(-c2n[nH]c3c2cnc2cc(OC)c(OC)cc23)cc1`: the Potency result is “inactive”. Still for that read-out and setting: the figure for `CC(C)(C)c1ccc(-c2nc(SCCCOc3ccccc3)n3[nH]c(=O)cc3n2)cc1` is 10.7 µM (active); for `CN[C@@H](C)C(=O)N[C@H](C(=O)N1CCC[C@H]1c1nc(C(=O)c2ccc(F)cc2)cs1)C1CCCCC1` it is “inactive”; for `CC(NC(=O)C(=O)Nc1c2c(nn1-c1ccccc1)CSC2)c1ccccc1` (stereo unspecified) it is 3.38 µM (active).

As to `CCOC(=O)c1c(NC(=O)c2ccc(S(=O)(=O)N(C)C3CCCCC3)cc2)sc2c1CCN(C(C)C)C2`, the Potency was 5.35 µM (active). On to `Cc1cc(-n2c(SCc3ccccc3F)nc3[nH]ncc3c2=O)ccc1Cl`, for which the Potency is 23.9 µM (active).

Turning to `CC[C@H]1OC(=O)[C@H](C)[C@@H](O[C@H]2C[C@@](C)(OC)[C@@H](O)[C@H](C)O2)[C@H](C)[C@@H](O[C@@H]2O[C@H](C)C[C@H](N(C)C)[C@H]2O)[C@](C)(OC)C[C@@H](C)C(=O)[C@H](C)[C@@H](O)[C@]1(C)O`, the Potency result was “inactive”.

On to `CCOC(=O)c1ccc(NC(=O)CCn2c(=O)c3cccn3c3cccnc32)cc1`, for which the Potency is 10.7 µM (active). As for `CN(CCCCCCCCCCN(C)C(=O)Oc1cccc([N+](C)(C)C)c1)C(=O)Oc1cccc([N+](C)(C)C)c1`, the Potency result was “inactive”. The same measure, in the same setting: the entry for `CCC(/C=C/[C@@H](C)[C@H]1CCC2C3CC=C4C[C@@H](O)CC[C@]4(C)C3CC[C@@]21C)C(C)C` (stereo partly specified) is “inactive”; for `Cc1cccc(OCCCSc2nc(-c3ccc(C(C)(C)C)cc3)nc3cc(=O)[nH]n23)c1C` it is 13.5 µM (active). The same measure, in the same setting: the entry for `N[C@@H]1CCCCN(c2c(F)cc3c(=O)c(C(=O)O)cn(C4CC4)c3c2Cl)C1` is “inactive”.

Take `Cc1ccc(Cn2c(Cc3ccccc3)nc3ccccc32)cc1`: the Potency is 13.5 µM (active).
